Shown are actives, neighbours in structure and some others; about 7.4% of the full set was active somewhere.
NPC1 promoter act – NPC1 promoter activation. Huh7 NPC1 promoter luciferase reporter, 24 h. Potency, µM (highest dose often 9.22 µM), inactives show top-dose activation, usual class: activators. hit rate 2.4% among 320,000; further: % of control where 0% means no effect; nearly all actives have a fitted effect of over 60% in size
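Stably transfected Huh7 (NPC1 promoter→luciferase), 1500 cells/well in Opti-MEM + 10% FBS, 2 h settle, then compound 24 h at 37 °C. Luminescence after 10 min with Amplite reagent.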
FLuc counter – inhibits or activates purified firefly luciferase, miR-21 counter-screen. P08659. purified FLuc, Km substrates, luminescence inhibition. Potency, µM (top dose mostly 57.5 µM), without a hit: at the top dose activity change, negative = inhibition, usual class: inhibitors. hit rate 6.9% among 360,000;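 further: plate controls were vehicle for no effect and reference inhibitor for full effect; nearly all actives have a fitted effect of over 55% in size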
Target sequence (P08659 whole entry, looked up): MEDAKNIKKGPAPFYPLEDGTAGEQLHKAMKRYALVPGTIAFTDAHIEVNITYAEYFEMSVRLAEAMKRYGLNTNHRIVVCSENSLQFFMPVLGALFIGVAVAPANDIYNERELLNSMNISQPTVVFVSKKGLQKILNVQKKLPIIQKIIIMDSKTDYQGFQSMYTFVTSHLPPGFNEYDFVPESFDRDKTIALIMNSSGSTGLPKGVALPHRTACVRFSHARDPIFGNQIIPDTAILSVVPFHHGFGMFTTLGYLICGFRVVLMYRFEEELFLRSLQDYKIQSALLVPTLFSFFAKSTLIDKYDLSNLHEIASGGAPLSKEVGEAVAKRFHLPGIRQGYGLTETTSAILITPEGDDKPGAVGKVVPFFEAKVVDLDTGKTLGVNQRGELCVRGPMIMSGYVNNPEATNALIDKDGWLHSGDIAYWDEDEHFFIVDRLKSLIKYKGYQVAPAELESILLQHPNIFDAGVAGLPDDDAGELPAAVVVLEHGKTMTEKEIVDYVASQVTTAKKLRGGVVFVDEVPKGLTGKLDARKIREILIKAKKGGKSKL
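Biochemical qHTS of compounds, final roughly 60 µM downward over six points, against 10 nM purified firefly luciferase using Km concentrations of substrates (10 uM D-luciferin, 10 uM ATP) in Tris acetate pH 7.5 buffer; luminescence output.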
SMN2 splice enh – enhancers of SMN2 splice variant expression; HEK293 SMN2-luciferase splicing reporter, luminescence, 30-36 h; Potency, µM (highest dose often 46.1 µM), for the others: at the highest dose activity change, positive = activation, actives largely listed as activators; hit rate 2.8% among 210,000; AID 1458; further: % of control where 0% means no effect; nearly all actives have a fitted effect of over 55% in size
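qHTS luciferase splicing reporter: luminescence rises when SMN2 exon 7 is included in transfected HEK293 cells. Compound exposure lasted 30-36 h at 37C, with 4.5 mM final sodium butyrate as control, followed by a ONE-Glo read.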
Rab9 promoter act – Rab9 promoter activation; Huh7 Rab9 promoter-luciferase reporter, luminescence, 24 h; hit rate 2.8% among 320,000; Potency, µM (top dose mostly 9.22 µM), for inactives: at the highest dose activation, negative = inhibition, hits mostly activators; further: % of control where 0% means no effect; nearly all actives have a fitted effect of over 60% in size
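Cell-based reporter: Huh7 stable for Rab9 promoter-driven luciferase, plated in reduced-serum medium with 10% FBS at 1500 cells/well, compound-treated 24 h at 37 °C, luminescence read after 10 min reagent.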
Luc counter – Kinase-Glo luciferase inhibition (counter-screen); Q27757; hit rate 0.28% among 200,000; Potency, µM (series often up to 38.3 µM), inactives show top-dose activity change, negative = inhibition, actives largely listed as inhibitors; Kinase-Glo luciferase, ATP luminescence, 8 min; further: on the % scale 0 is the no-effect control and ±100 the full control effect; nearly all actives have a fitted effect of over 60% in size
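Luminescence was the read-out, taken after 8-minute incubation at ambient temperature. Luciferase turned over luciferin with 10 uM ATP in imidazole pH 7.2 buffer containing KCl, MgCl2, Tween 20 and BSA.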
ELG1 genotoxic – induces genotoxicity in HEK293T cells with luciferase-tagged ELG1; HEK293T ELG1-luciferase reporter, luminescence, 16 h; Potency, µM (top dose mostly 46 µM), for inactives: at the highest dose activity change, positive = activation, most hits filed as activators; hit rate 1.3% among 330,000; AID 504466; further: % of control where 0% means no effect; nearly all actives have a fitted effect of over 60% in size
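Quantitative HTS format in 1536-well plates. HEK293T ELG1-luciferase reporter cells receive test compound and are incubated 16 hr at 37 °C, 5% CO2; ONE-Glo added, 30 min room temperature, then luminescence read.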
* hit, by the source's call; ? = inconclusive; · = not tested or not shown; [ ] = dose if it differs, or a comment. The call rests on the fitted dose curve; in most records, active means well fitted curve in the direction sought with a large enough effect; inconclusive means small, poorly fitted or top-dose-only effect, or another doubt; inactive means no such curve, though single readings can be large; an effect the other way counts as inactive or inconclusive. Potency means the concentration at half of the fitted maximal effect.

SMILES	NPC1 promoter act	FLuc counter	SMN2 splice enh	Rab9 promoter act	Luc counter	ELG1 genotoxic
COc1ccc(C(=O)Nn2c(SCC(=O)N3CCC(C)CC3)nc3ccccc3c2=O)cc1	0.398µM*	0.675µM*	-79.5%	·	12.6µM*	?
CCc1ccc(-c2nc(SCC(=O)N(CC)C3CCS(=O)(=O)C3)n[nH]2)cc1 (configuration not stated)	21.4%	3.38µM*	·	?	·	9.0%
COC(=O)Nc1nc2c(s1)CCCC2	16.2%	-16.8%	28.0%	14.9%	-2.2%	?
Fc1cccc(F)c1/C=N/Nc1ccccn1	26.1%	?	?	?	-4.8%	12.7%
O=C(Nc1ccc2c(c1)OCO2)c1cc(-c2ccc(Br)cc2)on1	·	-1.8%	-2.3%	·	·	·
Nc1nc(CN2CCN(c3ccccc3F)CC2)nc(Nc2ccc3c(c2)OCCO3)n1	-0.5%	4.5%	-20.5%	-11.2%	-5.7%	-12.1%
Cc1csc(NC(=O)c2oc3ccccc3c2C)n1	3.16µM*	1.69µM*	·	3.55µM*	·	?
O=C(NCCCl)c1ccc(OCc2ccccc2)cc1Cl	?	?	12.6µM*	1.58µM*	-2.0%	11.6%
CCN1CCN(c2cc(C)c3cc(NC(=O)c4cccc(OC)c4)ccc3n2)CC1	16.1%	19µM*	·	20.2%	·	12.3%
COc1ccc(NC(=O)c2ccc(COc3ccccc3)o2)cc1	-1.8%	23.9µM*	-22.2%	-0.7%	-16.3%	-0.5%
CCOc1ccccc1C(=O)Nc1c(C(=O)Nc2ccc(F)cc2)oc2ccccc12	·	-0.6%	-10.9%	·	·	·
CCN(CC)CCCNC(=O)c1ccc(Cn2c(SCc3ccccc3)nc3cccnc32)cc1	·	21.3µM*	·	·	·	·
CCOC(=O)c1c(C)[nH]c2ccc3c(c12)CN1CCc2cc(OC)ccc2[C@@H]1O3	·	·	·	·	-1.7%	·
CC(C)(C)c1ccc(C(=O)NC(=S)Nc2nc3c(s2)CCCC3)cc1	27.7%	5.36µM*	-52.4%	?	1.1%	?
COc1ccc(NC(=O)CCc2c(C)nn(-c3ccc(N4CCCCC4)nn3)c2C)cc1Cl	·	2.13µM*	·	·	·	·
Cc1ccc(C2NC(=O)c3ccccc3N2)s1 (configuration not stated)	-2.5%	?	10µM*	11.2%	-2.8%	18.4µM*
COC(=O)[C@H]1O[C@@H](c2cc(OC)c(C)c(OC)c2OCc2ccccc2)[C@H](C)[C@H]2O[C@@]12C	·	·	4.2%	·	1.1%	·
CCc1ccccc1NC(=O)c1sc(-n2nc(C)c(Cc3ccccc3)c2C)nc1C	·	-2.9%	·	·	·	·
CN1CCN(c2ccc(NC(=O)c3ccc(-c4ccccc4F)o3)cc2)CC1	3.16µM*	2.69µM*	·	1µM*	·	?
O=C(CCN1CCCCC1)N1CCc2c([nH]c3ccccc23)[C@H]1c1cccnc1	·	·	-2.4%[9.22 µM]	·	-1.9%[7.66 µM]	·
O=C(Cn1c(=O)n(-c2ccccc2)c(=O)c2c3c(sc21)CCCC3)Nc1cccc(F)c1	·	-1.0%	-8.0%	·	·	·
Cc1nn2c(-c3ccc(Cl)cc3)nnc2s1	-0.1%	-2.0%	-16.8%	-4.2%	14.9%	2.0%
CC(CC(=O)Nc1nc2ccccc2[nH]1)c1ccccc1 (configuration not stated)	4.47µM*	12µM*	?	3.98µM*	-2.0%	?
O=c1nc2n(c3c1oc1ccccc13)Cc1ccccc1-2	-11.2%	-3.3%	-15.0%	-1.5%	6.4%	?
Cc1cccc(NCCC(=O)c2ccc([N+](=O)[O-])cc2)c1C	-0.4%	-2.8%	15.9%	19.6%	-1.9%	-4.8%
SMILES	NPC1 promoter act	FLuc counter	SMN2 splice enh	Rab9 promoter act	Luc counter	ELG1 genotoxic
COc1cc(Br)c(C2CC(=O)Nc3cc(OC)c(OC)c(OC)c32)cc1OC (configuration not stated)	·	0.1%	-3.7%	·	·	·
C1=C(c2ccc(-c3ccccc3)cc2)Nc2ncnn2C1c1ccco1 (configuration not stated)	2.82µM*	21.3µM*	23.8%	3.16µM*	-6.7%	9.7%
Fc1cccc(Cl)c1Cc1noc(/C=C/c2ccccc2)n1	?	13.5µM*	·	?	·	15.1%
O=C(CNc1ccc(Br)cc1)c1ccccc1	4.5%	?	-8.3%	6.0%	-19.0%	?
NC(N)=Nc1nc2ccc([N+](=O)[O-])cc2[nH]1	4.2%	-6.6%	-4.4%[9.22 µM]	-0.5%	-3.2%[7.66 µM]	6.4%
COc1ccc(/C=N/NC(=O)c2cc[n+]([O-])cc2)cc1	-2.6%	?	·	-6.4%	·	1.9%
O=C(Nc1ccc(Cl)c(Cl)c1)Nc1ccccc1C(=O)O	0.355µM*	0.536µM*	4.47µM*	0.316µM*	-11.6%	2.31µM*
CN(C)c1ccc(-c2nc(Nc3ccncc3)c3ccccc3n2)cc1	·	·	11.2µM*	·	-8.2%	·
O=C(O)c1cc(NN=Nc2cccc([N+](=O)[O-])c2)cc([N+](=O)[O-])c1	-4.7%	?	·	-1.9%	·	0.8%
O=C(O)CSc1nnc(NC(=O)c2ccc3c(c2)OCO3)s1	-3.6%	1.9µM*	-28.1%	-3.4%	-8.2%	-12.2%
Cc1c(C(=O)NCc2ccccn2)oc2ccc(Br)cc12	?	?	·	?	·	15.2%
O=C(CNc1cccc(Cl)c1)c1ccc(Br)cc1	-0.4%	?	·	7.6%	·	3.9%
CCOc1ccccc1C(=O)NC1(C(F)(F)F)C(=O)Nc2c1c(=O)[nH]c(=O)n2-c1ccccc1 (configuration not stated)	·	?	0.0%	·	·	·
N#C/C(=C\Nc1ccc2c(c1)OCCO2)c1nc2ccccc2[nH]1	?	15.1µM*	-29.4%	?	0.5%	-1.6%
Cc1cc(C(=O)N/N=C/c2c[nH]c3ccccc23)cs1	16.3%	15.1µM*	?	11.2%	-0.6%	17.5%
Cc1ccc(NC(=O)Cc2noc3ccccc23)cc1	?	21.3µM*	?	?	-1.0%	?
COc1ccc(OCC(=O)Nc2cccc(-c3nc4ccccc4o3)c2)cc1	4.47µM*	?	66.1%	?	-8.0%	?
NCCNc1ncnc2ccc(Cl)cc12	·	·	-4.7%[9.22 µM]	·	-1.1%[7.66 µM]	·
O=C(/C=C/c1cccs1)c1ccc(Br)cc1	-4.4%	4.78µM*	2.1%	5.5%	-12.8%	8.2%
CCC(C)Cn1c(/C=C/c2ccccc2)nc2ccccc21 (configuration not stated)	·	6.75µM*	22.7%	·	·	·

Compound activity as filed in PubChem BioAssay.
